# Assay results reported in ChEMBL document CHEMBL3988442, “University of Dundee, Small-Polar-MMV Screening Library” (2021).
# Legend:
# [1] = target: T1, Aspartate--tRNA(Asp/Asn) ligase (Mycobacterium tuberculosis (strain ATCC 25618 / H37Rv)) (UniProt P9WFW3); test: Assay for Asp RNA synthetase-1 from Mycobacterium tuberculosis; assay type: functional; set-up: scale not given: direction of the effect not stated beside the values; details: 30 µM; also: in the data most compounds retested in dose-response had high values
# T1 sequence (whole entry): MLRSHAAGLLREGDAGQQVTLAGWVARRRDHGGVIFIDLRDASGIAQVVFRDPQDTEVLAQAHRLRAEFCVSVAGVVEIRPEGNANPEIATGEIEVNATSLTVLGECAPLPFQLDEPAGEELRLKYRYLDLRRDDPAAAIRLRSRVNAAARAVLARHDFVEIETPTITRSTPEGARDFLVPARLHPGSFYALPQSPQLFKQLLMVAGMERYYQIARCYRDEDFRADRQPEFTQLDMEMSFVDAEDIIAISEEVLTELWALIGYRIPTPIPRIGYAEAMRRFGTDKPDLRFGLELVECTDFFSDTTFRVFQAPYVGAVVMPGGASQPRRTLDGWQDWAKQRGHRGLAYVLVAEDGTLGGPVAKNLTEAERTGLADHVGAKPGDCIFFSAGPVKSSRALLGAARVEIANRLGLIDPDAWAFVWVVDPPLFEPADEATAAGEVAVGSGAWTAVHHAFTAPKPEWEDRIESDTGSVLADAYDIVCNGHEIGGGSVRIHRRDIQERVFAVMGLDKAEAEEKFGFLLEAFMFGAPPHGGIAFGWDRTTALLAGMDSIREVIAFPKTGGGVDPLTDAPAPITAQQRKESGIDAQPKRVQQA
# [2] = target: Shiga toxin 2 (Escherichia coli O157:H7) (UniProt P09385+P09386); test: E. coli 0.157:H7 Shiga Toxin SOP - stx2 screening assay; assay type: functional; set-up: scale not given: direction of the effect not stated beside the values; details: 30 µM
SMILES,Percent Effect [1],Percent Effect [2]
CCc1cc(C(=O)N2CCCC2c2nc(C)c(F)c(O)n2)on1 (stereo not given),2.22%,-57%
CN(Cc1nnc2n1CCC2)C(=O)Cc1ccc2c(c1)OCCO2,4.23%,18.1%
O=C(c1cccc(CNS(=O)(=O)c2ccccc2F)c1)N1CCCC1,5.13%,22.1%
O=C([C@H]1CCCO1)N1CC[C@H](O)[C@@H]1Cc1ccncc1,-1.01%,1.58%
CN1CCN(C[C@@H]2OC[C@H]3CN(Cc4cccc(F)c4)CC[C@H]32)CC1,-1.14%,11.3%
CCCNC(=O)CNc1ccc(C(=O)N2CCCCC2C)cc1C (stereo not given),3.79%,10.6%
OC(COCc1cccs1)CN1CCC(c2ccn[nH]2)CC1 (stereo not given),1.71%,-8.34%
CC1CCc2nc(O)c(C(=O)NCCN(C)C)cc2C1 (stereo not given),-0.552%,-8.38%
O=C(COc1ccc(C(F)(F)F)cc1)NS(=O)(=O)c1cccnc1,6.95%,15%
O=C1C(NCc2nnc3n2CCCC3)CCCN1c1cccc(F)c1 (stereo not given),0.344%,-64.6%
COCCc1noc(CNC2CCc3nc(C(C)C)nn3C2)n1 (stereo not given),3.49%,9.38%
N#Cc1ccc(OCCOc2ccccc2C(=O)N2CCOCC2)cc1,8.62%,-58.2%
O=C(c1ccn[nH]1)N1CCCC(n2cncn2)C1 (stereo not given),-5.6%,-25%
CC(C)c1nc(C(=O)N2CCCC(n3cncn3)C2)c[nH]1 (stereo not given),-5.02%,-8.87%
Cc1nn(C)c(C)c1C1CCCN1CC(=O)Nc1ccncc1 (stereo not given),1.52%,11.1%
CC(=O)NCc1ccc(C(=O)N2CCCCC2Cn2cccn2)o1 (stereo not given),0.175%,-2.7%
Cc1ccc(C(=O)N2CCN(CCCSCC#N)CC2)o1,3.17%,-67.1%
O=C(c1ccnnc1)N1CCC2(CC1)CC(N1CCOCC1)C2,2.89%,-0.921%
Cc1n[nH]c(C(=O)NCc2ccnc(OCC(F)(F)F)c2)c1Br,-3.15%,9.67%
CC(C)NC(=O)[C@@H]1C[C@H](N)CN1C(=O)c1cc2c([nH]c1=O)CCCC2,2.4%,-1.55%
COc1ccc(-c2nc(CN3CC(n4nc(C)cc4C)C3)no2)cc1,5.02%,-49.6%
O=C(C1SCCc2sccc21)N1CCC(O)CC1 (stereo not given),5.25%,-25.1%
Cc1noc(C2CCCN(C(=O)c3ccc(Br)cc3F)C2)n1 (stereo not given),-4.41%,20.7%
CCS(=O)(=O)CC(=O)NC(c1ccc(F)cc1)C1CCCC1 (stereo not given),-3.77%,-1.68%
Cc1ccc(F)cc1C(=O)N1C[C@@H](CN2CCOCC2)[C@@H](CO)C1,-3.12%,19.3%

SMILES,Percent Effect [1],Percent Effect [2]
COCCC1COC2(CCN(C(=O)c3ccco3)CC2)C1 (stereo not given),-0.368%,-2.25%
CCN(CC)c1ccc(NS(=O)(=O)c2cncc(F)c2)cn1,1.66%,-27.3%
Cc1nn(C)c(C)c1C1CCCN1C(=O)c1ccc(NC2CC2)nc1 (stereo not given),2.27%,-36.7%
CCCS(=O)(=O)N1CCN(c2cc(-n3cnc(C)c3C)nc(C)n2)CC1,-3.39%,-17.5%
O=C(CO)N1CCc2onc(Cn3cccn3)c2C1,-1.21%,7.04%
CCOCC1CN(C)Cc2cnn(CC3CCCC3)c21 (stereo not given),-2.58%,-8.48%
Cc1nnc(N2CC[C@H]3C[C@H](C(=O)N4CCOCC4)O[C@H]3C2)s1,3.25%,-4.69%
Cc1c(NC(=O)NCC(C)N2CCOCC2)cccc1OC(F)F (stereo not given),-1.79%,3.31%
CC(C)Oc1ncccc1CNC(=O)c1cc[nH]n1,-1.4%,18.4%
CN(C)C(=O)Cc1nc(CN2CCCCC2Cn2cccn2)cs1 (stereo not given),2.64%,-25.1%
O=C(c1ccc(Cl)o1)N1CCCN(Cc2cscn2)CC1,-7.87%,6.75%
Cc1ccc(S(=O)(=O)N2C[C@@H]3C[C@@H](NC(=O)C(C)(C)C)[C@@H]3C2)cc1,1.47%,6.78%
CCC(NC(=O)C1CCN(S(C)(=O)=O)CC1)c1ccc(OC)c(OC)c1 (stereo not given),0%,-10.4%
CC(C)Cc1ccc(S(=O)(=O)Nc2ccc(=O)n(C)c2)cc1,30.2%,-23.8%
CCN(Cc1cccc2c1OCO2)C(=O)NC1CC1,-0.162%,-11%
Cc1nnc2n1CCN(Cc1ncc(-c3ccc(Cl)cc3)o1)C2,-2.3%,25.1%
CCc1nc(C2CCCN(C(=O)CN(C)S(C)(=O)=O)C2)no1 (stereo not given),-3.98%,-6.61%
CCn1nc2c(cc1=O)CN(Cc1nc(N)c3ccccc3n1)CC2,1.61%,15.6%
O=C1N(CC2CC2)CCC12CCN(c1ncccn1)CC2,3.3%,-4.25%
C=C(Cl)CN1CCC(C(=O)c2cc(F)ccc2F)CC1,-0.256%,18.4%
Cc1nc(CCCNC(=O)C2CC(=O)N(C3CC3)C2)sc1C (stereo not given),3.67%,-28.3%
COc1cccc(S(=O)(=O)NC(=O)COc2c(C)cccc2C)c1,-3%,6.76%
CCCc1nc(CN2CCCC2Cn2cncn2)cs1 (stereo not given),-4.65%,-7.55%
COc1ccc(NC(=O)Cn2nc(C)ccc2=O)cc1OC,-0.697%,-5.66%
CC(=O)N1CCCC1C(=O)NCCOc1cc(C)cc(C)c1 (stereo not given),-2.19%,9.04%

SMILES,Percent Effect [1],Percent Effect [2]
CCOc1nnc(CN2CCOC(CNc3cccnn3)C2)s1 (stereo not given),4.86%,-50.9%
Cc1cccc(C(=O)NCc2ccc(N3CCCCC3)nc2)n1,2.43%,-10.8%
Cc1ccc(NC2CCN(C(=O)CCNS(C)(=O)=O)CC2)nn1,-2.45%,-0.275%
CC(C)CCNC(=O)c1sccc1N(C)S(=O)(=O)c1ccccc1,5.12%,-20%
Fc1cccc(CN2CCO[C@H]3[C@@H](OCc4ccccn4)CC[C@@H]32)c1,0.564%,-1.04%
Cc1cccc(C(=O)N2CCCN(Cc3cnn(C)c3)CC2)n1,-3.08%,-31.1%
Cc1cc(CN2CCN(CCOc3cccc(C#N)c3)CC2)no1,2.73%,20.5%
CS(=O)(=O)N1CCCCCC1C1CCN(c2ncccc2C#N)CC1 (stereo not given),-0.456%,27.9%
Cc1cnn(CCNCc2ccc(C#N)cc2F)c1,-3.18%,6.24%
Cc1ncsc1CN1C[C@@H]2COC[C@]2(COc2ccc(C#N)cn2)C1,-0.365%,-16.3%
Cc1ccc(C(=O)N2C[C@@H](OCC3CCOCC3)[C@H]3OCCC[C@H]32)o1,-0.93%,-15.3%
Cc1n[nH]c(C2CN(C(=O)c3cc(Cl)c[nH]3)CCO2)n1 (stereo not given),2.37%,-2.92%
O=C(NCC(=O)N1CCc2ccccc2C1)c1ccoc1,1.62%,-10.2%
CC(C)N1CCC(N2CCN(C3CCC3)CC2CCO)CC1 (stereo not given),-3.4%,-0.0599%
Cc1cc(C)cc(OCC(=O)NC2CCN(S(C)(=O)=O)CC2)c1,0.903%,-16.4%
O=C(CCc1cscn1)N1CCCC(c2ccn[nH]2)C1 (stereo not given),-1.82%,5.88%
CCOC[C@H]1CC[C@H]2[C@H](CCN2C(=O)c2ccncc2F)O1,5.35%,-0.318%
CN(CCOc1cccc(CNC(=O)C2CC2)c1)C1CCOCC1,-1.13%,-0.044%
O=C(c1cc(C2CC2)on1)N1CC[C@]2(C[C@H](Oc3cccnc3)CO2)C1,6.67%,7.42%
Cc1ncsc1C(=O)Nc1cccc(OCC(F)F)n1,-0.449%,1.86%
CCc1noc(CNc2cc(F)ccc2OCC2CCCO2)n1 (stereo not given),0.569%,-4.24%
O=C1CCC2(CCCN(CCc3ccccc3)C2)N1Cc1cccnc1 (stereo not given),4.25%,-5.68%
Cc1cnn(CCC(=O)N2CCOC(c3nc(C(C)(C)C)n[nH]3)C2)c1 (stereo not given),-1.81%,-26.2%
Cc1ccc(-c2nnc(CNCCn3cc(C)cn3)o2)cc1,2.15%,-42%
O=C1CC[C@@H]2[C@@H](CCN2C(=O)c2ccsc2)N1CC1CC1,-5.94%,1.28%

SMILES,Percent Effect [1],Percent Effect [2]
O=C(CCc1cscn1)NS(=O)(=O)c1ccc2c(c1)CCC2,-2.03%,-1.33%
Cc1cnn(CC2CCCN2CC(=O)N(C)CCC#N)c1 (stereo not given),-0.546%,-11.9%
COc1cc(C(=O)NS(=O)(=O)c2cccc(C#N)c2)cc(Cl)c1OC,0.845%,3.59%
CN1CC(C(=O)NC(C)(C)C)CC1=O (stereo not given),0.616%,-21.3%
Cc1nccn1C1CCCN(C(=O)c2cc3ccccc3[nH]2)C1 (stereo not given),0.714%,0.146%
O=C1N(c2ccc(F)cc2)Cc2nc(=O)n(Cc3cccc(Cl)c3)n21,0.784%,-12.3%
CCN1CCN(c2ccc(F)cc2C(C)NCc2noc(C)n2)CC1 (stereo not given),-3.26%,-6.75%
CC(C)OCCCNC(=O)c1ccc(-c2ccco2)[nH]c1=O,-5.99%,19%
O=S(=O)(CCN1CCOC(Cn2cncn2)C1)c1ccccc1 (stereo not given),-2.75%,-7.21%
Cc1noc(C2CCCN(C(=O)c3ccc(Br)o3)C2)n1 (stereo not given),-2.54%,-8.47%
CN1CCCCC1c1ncc2c(n1)CCN(Cc1ccccc1Cl)C2 (stereo not given),3.02%,-22.5%
CCN1CCN(c2ncc(-c3cc(C)no3)c(-c3ccoc3C)n2)CC1,0.313%,-6.58%
CCC1=N[C@@]2(CC[C@@H]3CN(C(=O)NCc4ccccc4)C[C@@H]32)C(=O)N1C,2.18%,3.06%
Cc1cc(C(=O)NC2CCc3nc(C)cn3C2)[nH]n1 (stereo not given),-3.72%,-2.92%
O=C(c1ccco1)N1C[C@H]2CCCN(CC3CCOCC3)[C@H]2C1,11.5%,2.22%
CC(C)c1cc(N2CCC(CCC(=O)NC3CC3)CC2)n2nccc2n1,0.32%,-4.79%
Cc1ccc(CNC(c2ccccc2)c2nccn2C)cc1C (stereo not given),1.11%,14.8%
Cc1cnn(CC2CN(Cc3nc(N)c4ccccc4n3)CCO2)c1 (stereo not given),3.58%,20.2%
COc1ccc(N2CCC(C(=O)/N=c3/[nH]ccs3)CC2)nn1,-0.842%,-7.73%
Cn1cc(C(=O)NCc2cn3c(n2)CN(Cc2ccccn2)CC3)cn1,6.41%,-42%
c1cnn(CC2CCCN2c2ncnc3sccc23)c1 (stereo not given),5.36%,26.3%
O=S1(=O)CCCN1Cc1coc(-c2cccs2)n1,-3.68%,0.853%
CC(=O)Nc1nc(C(=O)NC(C)c2ccc(F)cc2)cs1 (stereo not given),-3.46%,26.2%
Cc1ccc(N(C)C2CCN(C(=O)c3ccsc3)CC2)nn1,0.243%,1.6%
O=C(Cc1ccc2c(c1)OCCO2)NCCc1nnc2n1CCC2,6.11%,15.8%
